# In PMC11006913:
# Key:
# Assay in all cases: PBM; 200 nM protein, PBS
# Details in all cases: dsDNA, one strand shown
# [1] = target: HOXB4 (Homo sapiens, UniProt P17483 148-234)
# [2] = target: HOXA4 (Homo sapiens, UniProt Q00056 201-287, W262R)
# [3] = target: HOXA2 (Homo sapiens, UniProt O43364 129-215, R185T)
# [4] = target: HOXA4 (Homo sapiens, UniProt Q00056 201-287, R217L)
# [5] = target: HOXB4 (Homo sapiens, UniProt P17483 148-234, V174I)
# [6] = target: HOXA2 (Homo sapiens, UniProt O43364 129-215, R185K)
# [7] = target: HOXA4 (Homo sapiens, UniProt Q00056 201-287)
# [8] = target: VAX1 (Homo sapiens, UniProt Q5SQQ9 86-172)
# [9] = target: VAX1 (Homo sapiens, UniProt Q5SQQ9 86-172, T142I)
# [10] = target: HOXA2 (Homo sapiens, UniProt O43364 129-215, Y150S)
# [11] = target: HOXA4 (Homo sapiens, UniProt Q00056 201-287, W262F)
# [12] = target: HOXA2 (Homo sapiens, UniProt O43364 129-215)
# [13] = target: VAX1 (Homo sapiens, UniProt Q5SQQ9 86-172, K157R)
# [14] = target: HOXA7 (Homo sapiens, UniProt P31268 116-202)
# [15] = target: HOXA7 (Homo sapiens, UniProt P31268 116-202, W177C)
# [16] = target: T1, VENTX (Homo sapiens, UniProt O95231 78-163, Y115F)
# T1 sequence: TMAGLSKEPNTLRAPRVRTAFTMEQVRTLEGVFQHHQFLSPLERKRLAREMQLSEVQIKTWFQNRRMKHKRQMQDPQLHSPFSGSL
# [17] = target: HOXB6 (Homo sapiens, UniProt P17509 132-218, K202E)
# [18] = target: HOXB6 (Homo sapiens, UniProt P17509 132-218)
# Chain of HOXB6 (Homo sapiens, UniProt P17509 132-218) (P17509 132-218): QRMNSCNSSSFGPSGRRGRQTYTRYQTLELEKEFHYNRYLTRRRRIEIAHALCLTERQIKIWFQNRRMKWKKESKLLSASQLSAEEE
# Chain of HOXB4 (Homo sapiens, UniProt P17483 148-234, V174I) (P17483 148-234 V174I): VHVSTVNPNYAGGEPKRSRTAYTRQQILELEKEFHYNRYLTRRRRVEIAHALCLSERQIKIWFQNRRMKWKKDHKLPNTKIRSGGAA
# Chain of HOXA2 (Homo sapiens, UniProt O43364 129-215, R185K) (O43364 129-215 R185K): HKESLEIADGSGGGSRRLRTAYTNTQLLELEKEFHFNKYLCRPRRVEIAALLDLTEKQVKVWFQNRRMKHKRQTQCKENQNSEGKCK
# Chain of HOXA4 (Homo sapiens, UniProt Q00056 201-287, R217L) (Q00056 201-287 R217L): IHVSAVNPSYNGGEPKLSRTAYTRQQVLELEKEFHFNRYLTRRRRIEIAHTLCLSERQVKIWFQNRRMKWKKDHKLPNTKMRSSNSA
# Chain of HOXA2 (Homo sapiens, UniProt O43364 129-215, Y150S) (O43364 129-215 Y150S): as the sequence (O43364 129-215 R185K) above, with Y22S, K57R counted along it
# Chain of VAX1 (Homo sapiens, UniProt Q5SQQ9 86-172, T142I) (Q5SQQ9 86-172 T142I): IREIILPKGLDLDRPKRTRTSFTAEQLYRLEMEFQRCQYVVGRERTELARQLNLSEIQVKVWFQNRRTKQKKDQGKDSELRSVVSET
# Chain of HOXA4 (Homo sapiens, UniProt Q00056 201-287, W262F) (Q00056 201-287 W262F): as the sequence (Q00056 201-287 R217L) above, with L17R, W62F counted along it
# Chain of VAX1 (Homo sapiens, UniProt Q5SQQ9 86-172, K157R) (Q5SQQ9 86-172 K157R): as the sequence (Q5SQQ9 86-172 T142I) above, with I57T, K72R counted along it
# Chain of HOXA2 (Homo sapiens, UniProt O43364 129-215, R185T) (O43364 129-215 R185T): as the sequence (O43364 129-215 R185K) above, with K57T counted along it
# Chain of HOXA4 (Homo sapiens, UniProt Q00056 201-287) (Q00056 201-287): as the sequence (Q00056 201-287 R217L) above, with L17R counted along it
# Chain of HOXB4 (Homo sapiens, UniProt P17483 148-234) (P17483 148-234): as the sequence (P17483 148-234 V174I) above, with I27V counted along it
# Chain of HOXB6 (Homo sapiens, UniProt P17509 132-218, K202E) (P17509 132-218 K202E): as the sequence (P17509 132-218) above, with K71E counted along it
# Chain of VAX1 (Homo sapiens, UniProt Q5SQQ9 86-172) (Q5SQQ9 86-172): as the sequence (Q5SQQ9 86-172 T142I) above, with I57T counted along it
# Chain of HOXA2 (Homo sapiens, UniProt O43364 129-215) (O43364 129-215): as the sequence (O43364 129-215 R185K) above, with K57R counted along it
# Chain of HOXA4 (Homo sapiens, UniProt Q00056 201-287, W262R) (Q00056 201-287 W262R): as the sequence (Q00056 201-287 R217L) above, with L17R, W62R counted along it
# Chain of HOXA7 (Homo sapiens, UniProt P31268 116-202) (P31268 116-202): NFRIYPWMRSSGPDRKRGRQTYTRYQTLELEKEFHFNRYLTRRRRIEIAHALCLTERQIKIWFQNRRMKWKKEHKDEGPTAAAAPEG
# Chain of HOXA7 (Homo sapiens, UniProt P31268 116-202, W177C) (P31268 116-202 W177C): as the sequence (P31268 116-202) above, with W62C counted along it
sequence,measurement,setting,value
CATCATTA,binding signal,[1],"13.4 upbm affinity estimate (log intensity, higher = more binding, comparable within an allelic series)"
same,binding signal,[2],"10.8 upbm affinity estimate (log intensity, higher = more binding, comparable within an allelic series)"
same,binding signal,[3],"12.5 upbm affinity estimate (log intensity, higher = more binding, comparable within an allelic series)"
same,binding signal,[4],"12.3 upbm affinity estimate (log intensity, higher = more binding, comparable within an allelic series)"
same,binding signal,[5],"14 upbm affinity estimate (log intensity, higher = more binding, comparable within an allelic series)"
same,binding signal,[6],"13.2 upbm affinity estimate (log intensity, higher = more binding, comparable within an allelic series)"
same,binding signal,[7],"14 upbm affinity estimate (log intensity, higher = more binding, comparable within an allelic series)"
same,binding signal,[8],"12.9 upbm affinity estimate (log intensity, higher = more binding, comparable within an allelic series)"
same,binding signal,[9],"12.8 upbm affinity estimate (log intensity, higher = more binding, comparable within an allelic series)"
same,binding signal,[10],"11 upbm affinity estimate (log intensity, higher = more binding, comparable within an allelic series)"
same,binding signal,[11],"11.8 upbm affinity estimate (log intensity, higher = more binding, comparable within an allelic series)"
same,binding signal,[12],"12.3 upbm affinity estimate (log intensity, higher = more binding, comparable within an allelic series)"
same,binding signal,[13],"12.7 upbm affinity estimate (log intensity, higher = more binding, comparable within an allelic series)"
CAGACCCC,binding signal,[1],"7.56 upbm affinity estimate (log intensity, higher = more binding, comparable within an allelic series)"
same,binding signal,[14],"8.69 upbm affinity estimate (log intensity, higher = more binding, comparable within an allelic series)"
same,binding signal,[5],"7.7 upbm affinity estimate (log intensity, higher = more binding, comparable within an allelic series)"
same,binding signal,[8],"6.95 upbm affinity estimate (log intensity, higher = more binding, comparable within an allelic series)"
same,binding signal,[9],"7.15 upbm affinity estimate (log intensity, higher = more binding, comparable within an allelic series)"
same,binding signal,[15],"8.53 upbm affinity estimate (log intensity, higher = more binding, comparable within an allelic series)"
same,binding signal,[13],"6.94 upbm affinity estimate (log intensity, higher = more binding, comparable within an allelic series)"
CAGGCCCC,binding signal,[1],"7.68 upbm affinity estimate (log intensity, higher = more binding, comparable within an allelic series)"
same,binding signal,[2],"9.66 upbm affinity estimate (log intensity, higher = more binding, comparable within an allelic series)"
same,binding signal,[4],"9.56 upbm affinity estimate (log intensity, higher = more binding, comparable within an allelic series)"
same,binding signal,[5],"7.6 upbm affinity estimate (log intensity, higher = more binding, comparable within an allelic series)"
same,binding signal,[7],"9.7 upbm affinity estimate (log intensity, higher = more binding, comparable within an allelic series)"
same,binding signal,[11],"9.81 upbm affinity estimate (log intensity, higher = more binding, comparable within an allelic series)"
CCTAATGA,binding signal,[1],"13 upbm affinity estimate (log intensity, higher = more binding, comparable within an allelic series)"
same,binding signal,[2],"10.5 upbm affinity estimate (log intensity, higher = more binding, comparable within an allelic series)"
same,binding signal,[16],"11.5 upbm affinity estimate (log intensity, higher = more binding, comparable within an allelic series)"
same,binding signal,[3],"12.7 upbm affinity estimate (log intensity, higher = more binding, comparable within an allelic series)"
same,binding signal,[4],"11.7 upbm affinity estimate (log intensity, higher = more binding, comparable within an allelic series)"
same,binding signal,[5],"13.6 upbm affinity estimate (log intensity, higher = more binding, comparable within an allelic series)"
same,binding signal,[6],"13.4 upbm affinity estimate (log intensity, higher = more binding, comparable within an allelic series)"
same,binding signal,[7],"13.7 upbm affinity estimate (log intensity, higher = more binding, comparable within an allelic series)"
same,binding signal,[8],"13.2 upbm affinity estimate (log intensity, higher = more binding, comparable within an allelic series)"
same,binding signal,[9],"13 upbm affinity estimate (log intensity, higher = more binding, comparable within an allelic series)"
same,binding signal,[10],"10.7 upbm affinity estimate (log intensity, higher = more binding, comparable within an allelic series)"
same,binding signal,[11],"11.6 upbm affinity estimate (log intensity, higher = more binding, comparable within an allelic series)"
same,binding signal,[12],"12.4 upbm affinity estimate (log intensity, higher = more binding, comparable within an allelic series)"
same,binding signal,[13],"13 upbm affinity estimate (log intensity, higher = more binding, comparable within an allelic series)"
CGGGCTTC,binding signal,[1],"7.22 upbm affinity estimate (log intensity, higher = more binding, comparable within an allelic series)"
same,binding signal,[2],"9.75 upbm affinity estimate (log intensity, higher = more binding, comparable within an allelic series)"
same,binding signal,[4],"9.66 upbm affinity estimate (log intensity, higher = more binding, comparable within an allelic series)"
same,binding signal,[5],"7.19 upbm affinity estimate (log intensity, higher = more binding, comparable within an allelic series)"
same,binding signal,[7],"9.6 upbm affinity estimate (log intensity, higher = more binding, comparable within an allelic series)"
same,binding signal,[11],"9.77 upbm affinity estimate (log intensity, higher = more binding, comparable within an allelic series)"
CCGGACCA,binding signal,[1],"7.72 upbm affinity estimate (log intensity, higher = more binding, comparable within an allelic series)"
same,binding signal,[17],"9.06 upbm affinity estimate (log intensity, higher = more binding, comparable within an allelic series)"
same,binding signal,[5],"7.8 upbm affinity estimate (log intensity, higher = more binding, comparable within an allelic series)"
same,binding signal,[18],"8.79 upbm affinity estimate (log intensity, higher = more binding, comparable within an allelic series)"
CCTACCGC,binding signal,[1],"7.61 upbm affinity estimate (log intensity, higher = more binding, comparable within an allelic series)"
same,binding signal,[5],"7.56 upbm affinity estimate (log intensity, higher = more binding, comparable within an allelic series)"
AGGGGGGG,binding signal,[1],"7.37 upbm affinity estimate (log intensity, higher = more binding, comparable within an allelic series)"
same,binding signal,[5],"7.23 upbm affinity estimate (log intensity, higher = more binding, comparable within an allelic series)"
CGCCGAAG,binding signal,[1],"7.84 upbm affinity estimate (log intensity, higher = more binding, comparable within an allelic series)"
same,binding signal,[17],"9.07 upbm affinity estimate (log intensity, higher = more binding, comparable within an allelic series)"
same,binding signal,[5],"7.65 upbm affinity estimate (log intensity, higher = more binding, comparable within an allelic series)"
same,binding signal,[18],"9.15 upbm affinity estimate (log intensity, higher = more binding, comparable within an allelic series)"
TCCCAGGA,binding signal,[1],"7.82 upbm affinity estimate (log intensity, higher = more binding, comparable within an allelic series)"
same,binding signal,[5],"7.66 upbm affinity estimate (log intensity, higher = more binding, comparable within an allelic series)"
same,binding signal,[8],"7.2 upbm affinity estimate (log intensity, higher = more binding, comparable within an allelic series)"
same,binding signal,[9],"7.36 upbm affinity estimate (log intensity, higher = more binding, comparable within an allelic series)"
same,binding signal,[13],"7.24 upbm affinity estimate (log intensity, higher = more binding, comparable within an allelic series)"
ATTCATTA,binding signal,[1],"13.1 upbm affinity estimate (log intensity, higher = more binding, comparable within an allelic series)"
same,binding signal,[2],"10.5 upbm affinity estimate (log intensity, higher = more binding, comparable within an allelic series)"
same,binding signal,[4],"12.1 upbm affinity estimate (log intensity, higher = more binding, comparable within an allelic series)"
same,binding signal,[5],"13.7 upbm affinity estimate (log intensity, higher = more binding, comparable within an allelic series)"
same,binding signal,[7],"13.7 upbm affinity estimate (log intensity, higher = more binding, comparable within an allelic series)"
same,binding signal,[11],"11.6 upbm affinity estimate (log intensity, higher = more binding, comparable within an allelic series)"
ACCGCCGG,binding signal,[1],"7.71 upbm affinity estimate (log intensity, higher = more binding, comparable within an allelic series)"
same,binding signal,[2],"9.74 upbm affinity estimate (log intensity, higher = more binding, comparable within an allelic series)"
same,binding signal,[3],"7.21 upbm affinity estimate (log intensity, higher = more binding, comparable within an allelic series)"
same,binding signal,[4],"9.58 upbm affinity estimate (log intensity, higher = more binding, comparable within an allelic series)"
same,binding signal,[5],"7.62 upbm affinity estimate (log intensity, higher = more binding, comparable within an allelic series)"
same,binding signal,[6],"10.2 upbm affinity estimate (log intensity, higher = more binding, comparable within an allelic series)"
same,binding signal,[7],"9.85 upbm affinity estimate (log intensity, higher = more binding, comparable within an allelic series)"
same,binding signal,[8],"7.52 upbm affinity estimate (log intensity, higher = more binding, comparable within an allelic series)"
same,binding signal,[9],"7.48 upbm affinity estimate (log intensity, higher = more binding, comparable within an allelic series)"
same,binding signal,[10],"10.4 upbm affinity estimate (log intensity, higher = more binding, comparable within an allelic series)"
same,binding signal,[11],"9.75 upbm affinity estimate (log intensity, higher = more binding, comparable within an allelic series)"
same,binding signal,[12],"7.23 upbm affinity estimate (log intensity, higher = more binding, comparable within an allelic series)"
same,binding signal,[13],"7.38 upbm affinity estimate (log intensity, higher = more binding, comparable within an allelic series)"
ATAATGAC,binding signal,[1],"12.9 upbm affinity estimate (log intensity, higher = more binding, comparable within an allelic series)"
same,binding signal,[2],"10.4 upbm affinity estimate (log intensity, higher = more binding, comparable within an allelic series)"
same,binding signal,[14],"11.2 upbm affinity estimate (log intensity, higher = more binding, comparable within an allelic series)"
same,binding signal,[17],"9.89 upbm affinity estimate (log intensity, higher = more binding, comparable within an allelic series)"
same,binding signal,[3],"12.4 upbm affinity estimate (log intensity, higher = more binding, comparable within an allelic series)"
same,binding signal,[4],"12.1 upbm affinity estimate (log intensity, higher = more binding, comparable within an allelic series)"
same,binding signal,[5],"13.6 upbm affinity estimate (log intensity, higher = more binding, comparable within an allelic series)"
same,binding signal,[6],"13.2 upbm affinity estimate (log intensity, higher = more binding, comparable within an allelic series)"
same,binding signal,[7],"13.7 upbm affinity estimate (log intensity, higher = more binding, comparable within an allelic series)"
same,binding signal,[8],"12.6 upbm affinity estimate (log intensity, higher = more binding, comparable within an allelic series)"
same,binding signal,[9],"12.5 upbm affinity estimate (log intensity, higher = more binding, comparable within an allelic series)"
same,binding signal,[10],"10.8 upbm affinity estimate (log intensity, higher = more binding, comparable within an allelic series)"
same,binding signal,[15],"8.74 upbm affinity estimate (log intensity, higher = more binding, comparable within an allelic series)"
same,binding signal,[11],"11.4 upbm affinity estimate (log intensity, higher = more binding, comparable within an allelic series)"
same,binding signal,[12],"12.4 upbm affinity estimate (log intensity, higher = more binding, comparable within an allelic series)"
same,binding signal,[13],"12.3 upbm affinity estimate (log intensity, higher = more binding, comparable within an allelic series)"
same,binding signal,[18],"11.7 upbm affinity estimate (log intensity, higher = more binding, comparable within an allelic series)"
CGTGGCGC,binding signal,[1],"7.6 upbm affinity estimate (log intensity, higher = more binding, comparable within an allelic series)"
same,binding signal,[5],"7.68 upbm affinity estimate (log intensity, higher = more binding, comparable within an allelic series)"
ATCATTAC,binding signal,[1],"13.1 upbm affinity estimate (log intensity, higher = more binding, comparable within an allelic series)"
same,binding signal,[2],"10.4 upbm affinity estimate (log intensity, higher = more binding, comparable within an allelic series)"
same,binding signal,[4],"12 upbm affinity estimate (log intensity, higher = more binding, comparable within an allelic series)"
same,binding signal,[5],"13.8 upbm affinity estimate (log intensity, higher = more binding, comparable within an allelic series)"
same,binding signal,[7],"13.6 upbm affinity estimate (log intensity, higher = more binding, comparable within an allelic series)"
same,binding signal,[11],"11.2 upbm affinity estimate (log intensity, higher = more binding, comparable within an allelic series)"
